Among all 350,000 compounds or so, about 9,900 (2.8%) were called active. About 15% were inconclusive and are not listed. Shown is part of a subset that was picked to be rich in actives. Values without a mark were called inactive. Calls follow the shape of the dose curve; as a rule, active = well fitted activation curve with a large enough effect; inconclusive = small, poorly fitted or top-dose-only effect; inactive = no such curve, though single readings can be large or run the other way.
Test: A quantitative high throughput screen for small molecules that induce DNA re-replication in MCF 10a normal breast cells. Also: nearly all actives have a fitted effect of over 50% in size. As to activity, positive = re-replication: % of control where 0% means no effect.
Settings: MCF 10A DNA re-replication, Hoechst nuclear intensity, 48 h; series mostly up to 46.1 µM; activity, positive = re-replication: at the top concentration
Potency is read from the fitted curve at half-maximal effect.

Structure (SMILES) | activity, positive = re-replication [%] | Potency
O=C(OCC(=O)N1CCCCC1)c1ccc(OC(F)(F)F)cc1 | 1.12 | 
Cc1cccc(C)c1NC(=O)CN(C)C(=O)CCC(=O)c1ccccc1 | -6.85 | 
COC(=O)[C@]1(Cc2ccccc2)N[C@H](CN(C)S(=O)(=O)c2ccc(F)cc2)[C@@H]2C(=O)N(Cc3ccccc3)C(=O)[C@@H]21 | 4.15 | 
COc1ccc(/C=C(\C#N)c2c[nH]c3ccccc23)cc1 |  | 13 µM (active)
COc1ccc(-c2sc3ccc(OC)cc3c2C#Cc2ccccn2)cc1 |  | 18.4 µM (active)
O=C(Nc1cc(S(=O)(=O)N2CCCCC2)ccc1Cl)C1COc2ccccc2O1 (centres undefined) | 4.49 | 
O=C(Cn1cnc2c(OCc3ccccc3)ncnc21)NCCCn1ccnc1 | -1.32 | 
COc1cc(OC)c(S(=O)(=O)Nc2ccccc2C(=O)O)cc1S(=O)(=O)Nc1ccccc1C(=O)O | 2.07 | 
Cc1cc(C)c(C#N)c(SCC(=O)N(CC(C)C)C2CCS(=O)(=O)C2)n1 (centres undefined) | 0.222 | 
CC(C)(C)OC(=O)NCCCCCNC(=O)c1[nH]cnc1C(=O)Nc1nccs1 | 11.1 | 
CC(C)n1c(-c2cccs2)nc2ccccc21 | 8.1 | 
O=Cc1c(Nc2ccccc2Cl)nc2ccccn2c1=O | 12.2 | 
O=C(NN=Cc1ccc([N+](=O)[O-])cc1)C1CC1 | -1.7 | 
Cc1cccc(COc2ccccc2/C=N/Nc2ccc([N+](=O)[O-])cc2)c1 |  | 10.3 µM (active)
O=C(OCCOc1ccccc1Cl)c1cc(S(=O)(=O)N2CCCCC2)ccc1N1CCOCC1 | -0.818 | 
CCC(=O)Nc1ccc(C(=O)Nc2ccc3c(c2)C(=O)N(CC2CCCO2)C3=O)cc1 (centres undefined) | 3.25 | 
O=C(CSc1n[nH]c(=O)n1-c1ccccc1)Nc1ccccc1C(F)(F)F | 1.51 | 
COc1ccc(C(=O)NCc2ccc(C)cc2)cc1S(=O)(=O)N1CCCC1 | -1.88 | 
FC(F)(F)c1ccc(-c2cccc3c2C2CC3CCN2Cc2ccccc2)cc1 (centres undefined) | 2.26 | 
O=C(Nc1cccc(S(=O)(=O)N2CCCCC2)c1)c1ccc2c(c1)OCO2 | -37.9 | 
CCOC(=O)C1=C(NC(=S)NC(=O)c2ccccc2)c2ccccc2CC1(C)C |  | 4.11 µM (active)
CN1C(=O)c2ccc(C(=O)Nc3ccc(Br)cn3)cc2C1=O | -0.877 | 
COC(=O)c1cc(C)sc1NC(=O)CC1Nc2ccccc2NC1=O (centres undefined) | 26.2 | 
Cc1ccc2c(c1)C1C[N+](C)(CC(=O)c3ccccc3)CCC1N2C(=O)c1ccccc1Cl (centres undefined) | 1.42 | 
O=c1oc2cc(O)ccc2cc1-c1ccc(F)cc1 |  | 14.6 µM (active)

Structure (SMILES) | activity, positive = re-replication [%] | Potency
Cc1ccc(NC(=O)[C@H](Cc2ccccc2)NC(=O)C2CCNCC2)cc1 | -3.39 | 
CC(C)Oc1ccc(CCC(=O)NNC(=S)NCc2ccccc2)cc1 | 0.118 | 
CCCOc1ccc(C(=O)C(CCC(CNCC)C(=O)c2ccc(OCCC)cc2)CNCC)cc1 (centres undefined) |  | 25.9 µM (active)
Cc1nc2ccc(NC(=O)C3CCCCC3)cc2s1 | -6.42 | 
CC(C(=O)NC1CCCC1)N1CCN(S(=O)(=O)c2ccccc2Cl)CC1 (centres undefined) | 5.71 | 
Cn1cccc1C(=O)OCC(=O)NCCc1ccccc1 | -4.88 | 
CC(C)(C)OC(=O)N(Cc1ccccc1)Cc1ccc(OCc2cccc(NC(=O)c3ccccc3)c2)cc1 | 14.3 | 
O=C(NCc1ccccc1)C1=C[C@@H](c2ccccc2)C[C@@H](OCCCCO)O1 |  | 16.4 µM (active)
Cc1csc(NC(=O)c2ccc(-c3ccc(Cl)cc3Cl)o2)n1 |  | 18.4 µM (active)
CC(=O)N(O)CCCCCNC(=O)CCC(=O)N(O)CCCCCNC(=O)CCC(=O)N(O)CCCCCNC(=O)CCC(=O)O | -0.0207 | 
COc1ccc(Cn2c(=S)[nH]c3cc(C(=O)NCCCN4CCOCC4)ccc3c2=O)cc1 | 14.2 | 
COc1ccc(Sc2nc(-c3ccccc3)ncc2OC)cc1 | -0.264 | 
COC(=O)C1=CO[C@@H](O[C@@H]2O[C@H](CO)[C@@H](O)[C@H](O)[C@H]2O)C2C1C[C@H](O)[C@@H]2C (some centres undefined) | 3.4 | 
O=[N+]([O-])c1cc2ccccc2nc1-c1ccccc1 | 5.75 | 
COc1cc(O)c2c(=O)c3c(O)c(O)ccc3oc2c1OC | -33.2 | 
Cc1ccc(-c2n[nH]c(=S)n2/N=C/c2cc3c(cc2[N+](=O)[O-])OCO3)cc1 | 12.5 | 
Cc1cnc(NC(=O)c2ccc(Cl)nc2)s1 | 0.739 | 
O=C(Nc1ccc2c(c1)OCO2)C1CC1(Cl)Cl (centres undefined) | 3.6 | 
CCCCNC(=O)CCn1c(=S)[nH]c2cc3c(cc2c1=O)OCO3 | 0.701 | 
CC(=O)Oc1ccc(OC(C)=O)c2c1C1C=CC2CC1 |  | 10.3 µM (active)
O=C(NCc1ccccc1CN1CCCC1)c1cccc(S(=O)(=O)Nc2ccc(F)cc2)c1 | 15.9 | 
O=C(c1ccc(Cl)cc1)c1ccc(OCC(O)CN2CCCCC2)cc1 (centres undefined) |  | 5.01 µM (active)
COc1ccccc1C(=O)NCC(=O)OCC(=O)Nc1nnc(-c2ccccc2)o1 | -0.4 | 
CCOc1ccc(OCC)c(NC(=O)CCS(=O)(=O)c2ccc(C)cc2)c1 | -9.05 | 
